Bioassay records as filed in PubChem BioAssay.
Most compounds without a hit are left out; they make up all but 2.6% or so of the library.
Cruzain inh Det – inhibitors of Trypanosoma cruzi cruzain with detergent; AID 1478; P25779; Potency, µM, without a hit: max response, negative = inhibition, hits mostly inhibitors; hit rate 0.43% among 200,000; purified cruzain, Z-FR-AMC fluorescence, 0.01% Triton;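 further: plate controls were neutral wells for no effect and buffer without enzyme for full effect; nearly all actives have a fitted effect of over 40% in size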
Target sequence (P25779 123-467 limits assumed): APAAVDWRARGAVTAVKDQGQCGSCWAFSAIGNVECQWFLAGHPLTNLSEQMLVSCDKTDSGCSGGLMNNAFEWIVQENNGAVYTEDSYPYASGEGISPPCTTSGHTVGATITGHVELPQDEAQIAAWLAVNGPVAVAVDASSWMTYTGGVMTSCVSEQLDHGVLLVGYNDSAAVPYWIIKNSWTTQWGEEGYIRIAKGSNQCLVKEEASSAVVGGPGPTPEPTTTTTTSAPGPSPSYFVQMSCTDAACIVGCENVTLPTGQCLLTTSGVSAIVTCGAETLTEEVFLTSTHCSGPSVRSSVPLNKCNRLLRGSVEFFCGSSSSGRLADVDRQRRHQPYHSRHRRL
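Sodium acetate buffer (100 mM, pH 5.5) containing 5 mM DTT and 0.01% Triton X-100 hosted 1.5 nM cruzain and test compound for 15 min at room temperature. Cleavage of 2 uM Z-FR-AMC was then tracked by fluorescence.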
Cruzain inh noDet – inhibitors of Trypanosoma cruzi cruzain without detergent; Potency, µM, for inactives: max response, negative = inhibition, actives largely listed as inhibitors; AID 1476; purified cruzain, Z-FR-AMC fluorescence, no detergent; hit rate 2.3% among 200,000; P25779;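 further: plate controls were enzyme without inhibitor for no effect and buffer without enzyme for full effect; nearly all actives have a fitted effect of over 40% in size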
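Detergent-free condition (0.00005% Triton X-100) in acetate buffer pH 5.5 with DTT. 1.5 nM enzyme and compound were pre-mixed 15 min, then 2 uM Z-FR-AMC substrate added; reaction progress from fluorescence change between first and third reads (60 s).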
The depositor's hits bear a star; ? = inconclusive. The call rests on the fitted dose curve; in most records, active means well fitted curve in the direction sought with a large enough effect; inconclusive means small, poorly fitted or top-dose-only effect, or another doubt; inactive means no such curve, though single readings can be large; an effect the other way counts as inactive or inconclusive. Potency means the concentration at half of the fitted maximal effect.

SMILES | Cruzain inh Det | Cruzain inh noDet
S=C(NCc1ccc2[nH]c3c(c2c1)CCCC3)Nc1ccccc1 | -10% | 32µM*
C=CCn1c(=N)c(C(=O)NCCCOC)cc2c(=O)n3cccc(C)c3nc21 | 32µM* | ?
COc1cccc(-n2cc(C(=O)NCCc3ccc(C)cc3)c3ccccc3c2=O)c1 | 0% | 20%
Cc1ccc(NC(=O)C(Cc2c[nH]c3ccccc23)NC(=O)OC(C)(C)C)c(C)c1 (stereo not drawn) | -11% | -8%
Cc1ccc2ncnc(NCCCN3CCOCC3)c2c1 | -1% | 8%
O=C(CSc1nc2ccccc2s1)N1c2ccccc2Sc2ccccc21 | 2% | 16µM*
CC(=O)c1sc(N/N=C\c2ccc(Br)cc2)nc1C | -13% | ?
CC(NC(=O)COC(=O)c1cc(NS(=O)(=O)c2ccc(Cl)c([N+](=O)[O-])c2)ccc1O)C1CC2CCC1C2 (stereo not drawn) | -10% | 6.3µM*
Cc1ccc2c(CC(=O)Nc3ccc(S(=O)(=O)N4CCCC(C)C4)cc3)coc2c1 (stereo not drawn) | -8% | ?
Nc1ccc2ncccc2c1 | 2% | -7%
c1ccc(Cc2nnc3sc(Nc4ccccc4)nn23)cc1 | 1% | 25µM*
NC(=S)N/N=C/C=C/c1ccccc1 | 25µM* | 16µM*
CC(=O)OC1CC(C)OC(C)O1 (stereo not drawn) | -6% | -1%
CCNc1ncc2nc(C)c(=O)n(CCOC)c2n1 | -14% | -23%
Cc1ccccc1OCc1ccc(-c2nc(C#N)c(NCCCN(C)C)o2)o1 | -4% | -5%
Cc1cc(-c2csc(NC(=O)c3ccc(C#N)cc3)n2)c(C)n1Cc1ccccc1 | -1% | 10µM*
CCCOc1ccc(-c2nn(-c3ccccc3)cc2/C=C2\SC(N)=NC2=O)cc1C | -5% | 13µM*
N#Cc1c(NC(=O)CCC(=O)O)sc2c1CCCC2 | -1% | 4%
COC(=O)CCC(=O)NC(=S)Nc1sc(C)c(C)c1C(N)=O | -1% | ?
COc1ccc(N(C)S(=O)(=O)c2cccc(C(=O)OCC(=O)Nc3sc4c(c3C#N)CCCCC4)c2)cc1 | 1% | 13µM*
CC1CCC/C(=C(\C#N)c2nc(-c3cc4ccccc4oc3=O)cs2)C1 (stereo not drawn) | -7% | -15%
O=C1N=C(N2CCN(c3ccccc3)CC2)SC1Cc1ccccc1 (stereo not drawn) | -26% | -7%
Cc1ccc(Cl)cc1Nc1sc(C(=O)c2ccccc2)c(N)c1S(=O)(=O)c1ccccc1 | -2% | ?
CN(Cc1ccccc1)S(=O)(=O)c1ccc(NC(=S)NC(=O)C2CCCC2)cc1 | -3% | 2.5µM*
O=C(N/N=C/c1ccccc1)c1ccc(CN2C(=O)c3cccc4cccc2c34)cc1 | -2% | -68%
SMILES | Cruzain inh Det | Cruzain inh noDet
COc1ccc(N2CCN(C(=O)C(C)n3c(=O)cc(C(F)(F)F)c4c(C)nn(C)c43)CC2)cc1 (stereo not drawn) | -3% | 2%
COc1cc(/C=C/c2ccccc2)oc(=O)c1 | 6% | 17%
Cc1ccc(NC(=O)c2nc[nH]c2C(=O)Nc2ccc(C)cc2)cc1 | 3% | 7.9µM*
Cc1sc2nc(SCc3ccccc3)n(Cc3ccco3)c(=O)c2c1C | 0% | ?
Cc1ccc(Nc2nc3ccccc3s2)c(C)c1 | -9% | -3%
CCOC(=O)c1c(C)oc2nc(C)nc(NCC3CCN(Cc4ccc(Cl)cc4)CC3)c12 | -1% | -2%
O=C(Nc1ccc(Br)cc1F)c1cc2nc(-c3ccco3)cc(C(F)(F)Cl)n2n1 | 0% | 26%
Cc1ccc(NCCC(=O)c2ccc(Br)cc2)cc1 | -1% | 20µM*
CC(C)c1ccc(NC(=O)CSC2=Nc3ccccc3C3=NC(CC(=O)NCc4ccc(F)cc4)C(=O)N23)cc1 (stereo not drawn) | -8% | 10%
Cc1ccc(/C(C#N)=C/c2cccc([N+](=O)[O-])c2)cc1 | 2% | 1%
COc1ccc(C2CC(c3ccccc3)=NN2C(=O)COC(=O)c2cccnc2)cc1 (stereo not drawn) | -8% | 16µM*
CC[C@@H]1OC(=O)[C@H](C)[C@H](O[C@@H]2C[C@](C)(OC)[C@H](O)[C@H](C)O2)[C@H](C)[C@H](O[C@@H]2O[C@@H](C)C[C@@H](N(C)C)[C@@H]2O)[C@](C)(O)C[C@H](C)C(=NOCOCCOC)[C@H](C)[C@H](O)[C@]1(C)O | 2% | 1%
Cc1ccc(C)c(-c2nc3ccc(N)cc3[nH]2)c1 | -1% | ?
Cc1cccc(OCCCn2c(CCNC(=O)C(C)(C)C)nc3ccccc32)c1 | -3% | ?
COc1ccc(-n2c(C)cc(-c3csc(NC(=O)c4ccc(S(=O)(=O)N(C)C)cc4)n3)c2C)cc1 | -1% | 10µM*
Cc1c(Cl)cnc(NC(=O)COC(=O)c2cc3c(s2)CCC(C)C3)c1Cl (stereo not drawn) | -1% | ?
CCN(C(=O)c1cccn(Cc2ccccc2C)c1=O)c1ccccc1 | 0% | 4%
CCc1ccc2occ(CC(=O)Nc3c(C(=O)Nc4ccc(C)cc4)oc4ccccc34)c2c1 | 0% | -13%
COC(=O)N1CCC2(CCCN(c3ccc(-c4ccccc4)cc3)C2)CC1 | -5% | -5%
N#Cc1ccc(-c2csc(NNC(=O)c3ccc(Br)cc3)n2)cc1 | -2% | 7.9µM*
CCCCc1nc(N)c(C#N)c(-c2ccco2)c1CCC | 25µM* | 20µM*
CCOc1ccc(-c2nc(SCC(=O)Nc3ccc(C)c(C)c3)n3[nH]c(=O)cc3n2)cc1 | 2% | 6%
N=C(N)[C@H](N=Nc1ccccc1)C(N)=O | 2% | 9%
COC(=O)c1cc(Cl)ccc1NC(=O)CSc1ncc(S(=O)(=O)c2ccc(Br)cc2)c(=O)[nH]1 | 25µM* | ?
Cc1ccc(-c2nnn(CC(=O)NCC3CC3)n2)o1 | 1% | -1%
SMILES | Cruzain inh Det | Cruzain inh noDet
Cc1ccc(Nc2nc(-c3sc(NC(=O)c4ccco4)nc3C)cs2)cc1 | 3% | -26%
O=C(Nc1ccc(C(F)(F)F)cc1)c1cc(S(=O)(=O)NC2CCCCCC2)ccc1F | 0% | -2%
O=S(=O)(c1ccc(Br)cc1)c1nc(-c2cccs2)oc1SCc1ccc(F)cc1 | -4% | ?
Cc1ccc(NC(=O)CN(C)S(=O)(=O)c2ccc3c(c2)n(C)c(=O)c(=O)n3C)cc1F | -3% | -11%
COc1cccc(-n2c(SCC(=O)c3ccccc3)nc3c([nH]c4ccccc43)c2=O)c1 | 3% | 2%
C=CC(=O)OCCOCCOC(=O)C=C | 4% | -10%
CC(C)(C)CC(C)(C)NC(=S)Nc1ccc(S(=O)(=O)N2CCOCC2)cc1 | -10% | ?
Cc1ccccc1NC(=O)Cn1c(=O)n(Cc2ccc3c(c2)OCO3)c(=O)c2ccc(C(=O)NC3CCCCC3)cc21 | -1% | -14%
CC(=O)Nc1ccc(NC(=O)c2oc3ccc4c(c3c2C)C(=O)CC(C)(C)O4)cc1 | -9% | ?
Cc1nc2nc(SCc3c(F)cccc3Cl)nn2c(C)c1Cc1ccccc1 | 1% | -10%
Clc1cccc(N/N=C/c2ccc(N3CCOCC3)s2)c1 | -14% | 32µM*
O=C(CN1CCc2ccccc21)Nc1ccc2c(c1)OCO2 | -2% | 13µM*
COc1ccccc1N1CCN(c2ccc(=O)n(CC(=O)O)n2)CC1 | -2% | -3%
Cc1cc(C)nc(Nc2ccc(N3CCCC3)cc2)n1 | -4% | 32µM*
O=C(c1ccc(Cl)cc1)c1cn(Cc2ccccc2)c2cc3c(cc2c1=O)OCCO3 | -2% | 8%
O=C(COc1ccccc1)NC(=S)Nc1ccc2c3c(cccc13)CC2 | -8% | ?
CCCCNC(=O)CN1CCN(c2ccc(NC(=O)c3ccc(OC)cc3)cc2C(=O)O)CC1 | 2% | -2%
Cc1[nH]c2c(Cl)cccc2c1CCN | 5% | 5%
CC(NC(=O)C1CCN(c2nc3ccccc3nc2C(F)(F)F)CC1)c1ccccc1 (stereo not drawn) | 2% | -2%
CCCC/C=C/C(NC(=O)c1ccc(-c2ccccc2)cc1)c1ccccc1 (stereo not drawn) | 5% | 16µM*
Cc1ccc(C)c(N2CCN(C(=O)c3cc4c(=O)n(Cc5cccnc5)ccc4nc3C)CC2)c1 | -12% | ?
O=C(NCCCN1CCN(c2ccccc2F)CC1)c1cc2c(s1)-c1ccccc1OC2 | -22% | 23%
S=C(Nc1ccccc1)Nc1nc2ccccc2n1CCOc1ccccc1 | 4% | 10µM*
CCOC(=O)c1c(C#N)c(SCC(=O)Nc2ccc(OC)cc2)nc2c1CN(CC)CC2 | -3% | 25µM*
